Experimental data as given in PubChem BioAssay (NCI).
This is part of a sample that, as a whole, favours compounds with a hit. Of some 83,000 tested, about 20% had one in any assay.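 Negative percent growth values reflect cell death: -40 means 40% of the cells present at the start died, and -100 means all died.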 Calls of active or inactive are those of the source. How the source made its calls: active means growth percent below 10; inactive means the rest.

What was measured:
Assay in all cases: NCI-60 one-dose screen, 48 h (100 = growth as untreated, 0 = no growth, -100 = all killed)
Conditions in all cases: 10 µM unless noted
SK-MEL-2 melanoma = tested on: SK-MEL-2 melanoma
EKVX NSCLC = tested on: EKVX NSCLC
SN12C renal = tested on: SN12C renal
UO-31 renal = tested on: UO-31 renal
TK-10 renal = tested on: TK-10 renal
ACHN renal = tested on: ACHN renal
CAKI-1 renal = tested on: CAKI-1 renal
A498 renal = tested on: A498 renal
CCRF-CEM leukemia = tested on: CCRF-CEM leukemia
MOLT-4 leukemia = tested on: MOLT-4 leukemia
SR leukemia = tested on: SR leukemia
RPMI-8226 leukemia = tested on: RPMI-8226 leukemia
OVCAR-8 ovarian = tested on: OVCAR-8 ovarian
OVCAR-5 ovarian = tested on: OVCAR-5 ovarian
OVCAR-4 ovarian = tested on: OVCAR-4 ovarian
SK-OV-3 ovarian = tested on: SK-OV-3 ovarian
IGROV1 ovarian = tested on: IGROV1 ovarian
OVCAR-3 ovarian = tested on: OVCAR-3 ovarian
HS 578T breast = tested on: HS 578T breast
NCI/ADR-RES ovarian = tested on: NCI/ADR-RES ovarian

Measured: growth

O=CN1N=C(c2cccc(Nc3ccncc3)c2)CC1c1ccc2c(c1)OCO2 (stereo not given)
inactive: SK-MEL-2 melanoma 85.5% | EKVX NSCLC 67.6% | SN12C renal 99.3% | UO-31 renal 86.9% | TK-10 renal 109% | ACHN renal 97.2% | CAKI-1 renal 80.7% | A498 renal 96.5% | CCRF-CEM leukemia 86.1% | MOLT-4 leukemia 92.3% | SR leukemia 82.1% | RPMI-8226 leukemia 80% | OVCAR-8 ovarian 91.3% | OVCAR-5 ovarian 98.5% | OVCAR-4 ovarian 82.7% | SK-OV-3 ovarian 78.6% | IGROV1 ovarian 102% | OVCAR-3 ovarian 99.6% | HS 578T breast 94.2% | NCI/ADR-RES ovarian 101%

CCCC1Cc2cc(-n3nc(C)c4c3CC(C)(C)CC4=O)cc(NC3CCC(O)CC3)c2C(=O)N1 (stereo not given)
inactive: SK-MEL-2 melanoma 48.7% | EKVX NSCLC 62.8% | SN12C renal 38% | UO-31 renal 28.9% | TK-10 renal 38.2% | ACHN renal 29.3% | CAKI-1 renal 30.4% | A498 renal 37.6% | CCRF-CEM leukemia 35% | MOLT-4 leukemia 16.8% | SR leukemia 29.5% | RPMI-8226 leukemia 51% | OVCAR-8 ovarian 40.3% | OVCAR-5 ovarian 58.8% | OVCAR-4 ovarian 62.5% | SK-OV-3 ovarian 17.1% | IGROV1 ovarian 24.7% | OVCAR-3 ovarian 52.6% | HS 578T breast 59.1% | NCI/ADR-RES ovarian 47%

COc1nc2ccccc2cc1/C=[N+](\[O-])c1ccccc1
inactive: SK-MEL-2 melanoma 87.8% | EKVX NSCLC 87% | SN12C renal 59.1% | UO-31 renal 43.9% | TK-10 renal 79.6% | ACHN renal 86.1% | CAKI-1 renal 79.8% | A498 renal 90.3% | CCRF-CEM leukemia 13.1% | MOLT-4 leukemia 29.5% | SR leukemia 21.5% | RPMI-8226 leukemia 14.2% | OVCAR-8 ovarian 37.3% | OVCAR-5 ovarian 97.4% | OVCAR-4 ovarian 74.3% | SK-OV-3 ovarian 87.3% | IGROV1 ovarian 86.7% | OVCAR-3 ovarian 86.2% | HS 578T breast 81.5% | NCI/ADR-RES ovarian 44.9%

CNc1nc2ncc(-c3c(C)noc3C)cc2n1Cc1ccccc1
active: A498 renal 0.868% | RPMI-8226 leukemia -2.96%
inactive: SK-MEL-2 melanoma 67.4% | EKVX NSCLC 62.6% | SN12C renal 71.1% | UO-31 renal 21.3% | TK-10 renal 24.3% | ACHN renal 42.1% | CAKI-1 renal 36.7% | CCRF-CEM leukemia 50.5% | MOLT-4 leukemia 48.9% | SR leukemia 27.9% | OVCAR-8 ovarian 55.9% | OVCAR-5 ovarian 67.5% | OVCAR-4 ovarian 53.6% | SK-OV-3 ovarian 21% | IGROV1 ovarian 63.6% | OVCAR-3 ovarian 47.2% | HS 578T breast 39.3% | NCI/ADR-RES ovarian 67.4%

Cc1nc2cccc(NCc3ccc(C(=O)NO)cc3)c2c(=O)n1-c1ccccc1
inactive: SK-MEL-2 melanoma 61.7% | EKVX NSCLC 61.8% | SN12C renal 63.2% | UO-31 renal 17% | TK-10 renal 15.9% | ACHN renal 30.5% | CAKI-1 renal 28% | A498 renal 41.3% | CCRF-CEM leukemia 13.4% | MOLT-4 leukemia 11.5% | SR leukemia 14.8% | RPMI-8226 leukemia 18.5% | OVCAR-5 ovarian 40% | OVCAR-4 ovarian 62.2% | IGROV1 ovarian 20.4% | OVCAR-3 ovarian 43.9% | HS 578T breast 56.8% | NCI/ADR-RES ovarian 19.2%
active: OVCAR-8 ovarian 3.81% | SK-OV-3 ovarian 4.52%

CCOC(=O)CC1CSC(N/N=C/c2ccc(O)cc2)=N1 (stereo not given)
inactive: SK-MEL-2 melanoma 95.1% | EKVX NSCLC 103% | SN12C renal 105% | UO-31 renal 89.7% | TK-10 renal 91.5% | ACHN renal 105% | CAKI-1 renal 94.6% | A498 renal 108% | CCRF-CEM leukemia 115% | MOLT-4 leukemia 107% | SR leukemia 98.5% | RPMI-8226 leukemia 104% | OVCAR-8 ovarian 103% | OVCAR-5 ovarian 100% | OVCAR-4 ovarian 108% | SK-OV-3 ovarian 88.8% | IGROV1 ovarian 97.3% | OVCAR-3 ovarian 110% | HS 578T breast 104% | NCI/ADR-RES ovarian 108%

COC(=O)c1c(C)nc(C)c2c1C(=O)C(Br)=C(NCCCCO)C2=O
active: OVCAR-3 ovarian 1.87%
inactive: SK-MEL-2 melanoma 64.7% | EKVX NSCLC 62.2% | SN12C renal 61.7% | UO-31 renal 79.7% | TK-10 renal 119% | ACHN renal 84.7% | CAKI-1 renal 70.5% | A498 renal 115% | CCRF-CEM leukemia 71.8% | MOLT-4 leukemia 79.5% | SR leukemia 46.4% | RPMI-8226 leukemia 75.1% | OVCAR-8 ovarian 57.7% | OVCAR-5 ovarian 101% | OVCAR-4 ovarian 38.4% | SK-OV-3 ovarian 121% | IGROV1 ovarian 52.9% | HS 578T breast 87.7% | NCI/ADR-RES ovarian 80%

O=C1NCCS(=O)(=O)/C1=C\C=C\c1cccc(C(F)(F)F)c1
active: CCRF-CEM leukemia 0.774% | MOLT-4 leukemia 8.72% | SR leukemia 6.61% | RPMI-8226 leukemia -7.36% | NCI/ADR-RES ovarian -37.5%
inactive: SK-MEL-2 melanoma 54.8% | EKVX NSCLC 82.3% | SN12C renal 24.3% | UO-31 renal 26.8% | TK-10 renal 33.6% | ACHN renal 12.7% | CAKI-1 renal 55.4% | A498 renal 56.9% | OVCAR-8 ovarian 20.4% | OVCAR-5 ovarian 48.4% | OVCAR-4 ovarian 53.4% | SK-OV-3 ovarian 85.8% | IGROV1 ovarian 35.5% | OVCAR-3 ovarian 22.2% | HS 578T breast 51.1%

Cn1ccnc1C(=O)/C=C/c1ccc(C(=O)Nc2c(F)c(F)c(F)c(F)c2F)cc1
active: SN12C renal 6.49% | UO-31 renal -81.7% | ACHN renal -43% | CAKI-1 renal 8.22% | CCRF-CEM leukemia 2.63% | MOLT-4 leukemia 2.64% | SR leukemia -17.4% | RPMI-8226 leukemia -9.03% | IGROV1 ovarian 0.574% | OVCAR-3 ovarian -4% | NCI/ADR-RES ovarian 7.31%
inactive: SK-MEL-2 melanoma 96.2% | EKVX NSCLC 25% | TK-10 renal 20.4% | A498 renal 76.7% | OVCAR-8 ovarian 20.6% | OVCAR-5 ovarian 13.1% | OVCAR-4 ovarian 22.4% | SK-OV-3 ovarian 62.1% | HS 578T breast 48.5%

O=C(Nc1cccc(Cn2c(=O)[nH]c3ccc(Oc4ncccn4)cc3c2=O)c1)c1cccc(Cl)c1
inactive: SK-MEL-2 melanoma 71.7% | EKVX NSCLC 46.3% | SN12C renal 80.1% | UO-31 renal 39.6% | TK-10 renal 53.3% | ACHN renal 60% | CAKI-1 renal 52.4% | A498 renal 45.3% | CCRF-CEM leukemia 47.1% | MOLT-4 leukemia 15.4% | SR leukemia 35.9% | RPMI-8226 leukemia 35.1% | OVCAR-8 ovarian 58.4% | OVCAR-5 ovarian 86.2% | OVCAR-4 ovarian 30.5% | SK-OV-3 ovarian 82.5% | IGROV1 ovarian 62.4% | OVCAR-3 ovarian 67.6% | HS 578T breast 73.7% | NCI/ADR-RES ovarian 77.5%

Oc1cccc2c1NCCC2
inactive: EKVX NSCLC 22.3% | SN12C renal 11.7% | TK-10 renal 23.3% | ACHN renal 11.4% | CAKI-1 renal 15.6% | A498 renal 19.6% | CCRF-CEM leukemia 18.6% | MOLT-4 leukemia 28% | SR leukemia 27.2% | RPMI-8226 leukemia 14.9% | OVCAR-8 ovarian 19.9% | OVCAR-5 ovarian 44.7% | OVCAR-4 ovarian 17.9% | SK-OV-3 ovarian 20.4% | IGROV1 ovarian 18.3% | HS 578T breast 24.3% | NCI/ADR-RES ovarian 23.7%
active: SK-MEL-2 melanoma -14.9% | UO-31 renal 6.25% | OVCAR-3 ovarian 4.94%

CO[C@H]1/C=C/O[C@@]2(C)Oc3c(C)c(O)c4c(O)c(c5c(nc6cc(C)ccn65)c4c3C2=O)NC(=O)/C(C)=C\C=C\[C@H](C)[C@H](O)[C@@H](C)C(O)[C@@H](C)[C@H](OC(C)=O)[C@@H]1C (stereo not given in full)
inactive: SK-MEL-2 melanoma 93.1% | EKVX NSCLC 101% | SN12C renal 98.6% | UO-31 renal 76.3% | TK-10 renal 102% | ACHN renal 99.5% | CAKI-1 renal 94.6% | A498 renal 134% | CCRF-CEM leukemia 101% | MOLT-4 leukemia 89.8% | SR leukemia 99.3% | RPMI-8226 leukemia 104% | OVCAR-8 ovarian 98.3% | OVCAR-5 ovarian 113% | OVCAR-4 ovarian 100% | SK-OV-3 ovarian 31.9% | IGROV1 ovarian 97% | OVCAR-3 ovarian 104% | HS 578T breast 72% | NCI/ADR-RES ovarian 104%

Nc1cc(-c2ccc(Cl)cc2)nn1-c1nc(-c2ccc(Br)cc2)cs1
inactive: SK-MEL-2 melanoma 96.9% | EKVX NSCLC 93.6% | SN12C renal 97.7% | UO-31 renal 93.4% | TK-10 renal 96.4% | ACHN renal 101% | CAKI-1 renal 97.8% | A498 renal 91.7% | CCRF-CEM leukemia 104% | MOLT-4 leukemia 103% | SR leukemia 91.3% | RPMI-8226 leukemia 100% | OVCAR-8 ovarian 103% | OVCAR-5 ovarian 93.7% | OVCAR-4 ovarian 103% | SK-OV-3 ovarian 92.4% | IGROV1 ovarian 99.9% | OVCAR-3 ovarian 106% | HS 578T breast 98% | NCI/ADR-RES ovarian 105%

C=C1C(=O)O[C@H]2[C@H]1CC/C(CNC(=O)/C=C/c1cc(OC)c(OC)c(OC)c1)=C\CC[C@@]1(C)O[C@@H]21
inactive: EKVX NSCLC 25.3% | SN12C renal 28.1% | CAKI-1 renal 33.9% | OVCAR-5 ovarian 15.9% | OVCAR-4 ovarian 14.7% | SK-OV-3 ovarian 64.6% | IGROV1 ovarian 17.8% | HS 578T breast 24.2% | NCI/ADR-RES ovarian 76.7%
active: SK-MEL-2 melanoma 3.52% | UO-31 renal -38.2% | TK-10 renal -86.5% | ACHN renal -79.6% | A498 renal -9.24% | CCRF-CEM leukemia -10.6% | MOLT-4 leukemia -26.6% | SR leukemia -13.8% | RPMI-8226 leukemia -5.59% | OVCAR-8 ovarian 5.04% | OVCAR-3 ovarian -57.5%
